# Screening results (PubChem)
# A selection: hits, their analogues and other compounds. The true share with any hit is near 1.7%.
# GLP-1R inv ag = qHTS of GLP-1 Receptor Inverse Agonists (Inhibition Mode); HEK293 GLP-1R CRE-luciferase, luminescence, 24 h; GLP-1R form is constitutively active; 410,000 compounds, 1.6% hits; AID 624417, 2012; Potency, µM (series often up to 38.3 µM), inactives show at the top dose activity change, negative = inhibition, actives largely listed as inhibitors; also: % is scaled to controls: 0 for no effect and ±100 for the full control effect; nearly all actives have a fitted effect of over 55% in size
#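 HEK293 cells stably co-expressing a cAMP-responsive luciferase reporter and constitutively active GLP-1R were seeded, incubated 12 h, then exposed to compounds for 24 h at 37 C. Luminescence was read 12 min after detection reagent; inverse agonists lower signal.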
# GLP-1R agonist = qHTS of GLP-1 Receptor Agonists. AID 624172, 2012. 380,000 compounds, 0.007% hits. Glucagon-like peptide 1 receptor (Homo sapiens), P43220. Potency, µM (titrated, usually from 45.6 µM), for inactives: at the highest dose activation, hits mostly activators. HEK293 GLP-1R CRE-luciferase, luminescence, 4-6 h; cells express a hypersensitive GLP-1R form; also: % of control where 0% means no effect
# PTHR1 agonist = qHTS for PTHR1 Agonists: Primary Screen. Parathyroid hormone/parathyroid hormone-related peptide receptor (Homo sapiens), Q03431. HEK293 GP2 PTHR1 cells, GloSensor cAMP luminescence, 1 h. Potency, µM (top dose mostly 115 µM), without a hit: at the top dose activation, hits mostly activators. 410,000 compounds, 0.075% hits; also: nearly all actives have a fitted effect of over 55% in size
# Target sequence (Q03431 whole entry, looked up): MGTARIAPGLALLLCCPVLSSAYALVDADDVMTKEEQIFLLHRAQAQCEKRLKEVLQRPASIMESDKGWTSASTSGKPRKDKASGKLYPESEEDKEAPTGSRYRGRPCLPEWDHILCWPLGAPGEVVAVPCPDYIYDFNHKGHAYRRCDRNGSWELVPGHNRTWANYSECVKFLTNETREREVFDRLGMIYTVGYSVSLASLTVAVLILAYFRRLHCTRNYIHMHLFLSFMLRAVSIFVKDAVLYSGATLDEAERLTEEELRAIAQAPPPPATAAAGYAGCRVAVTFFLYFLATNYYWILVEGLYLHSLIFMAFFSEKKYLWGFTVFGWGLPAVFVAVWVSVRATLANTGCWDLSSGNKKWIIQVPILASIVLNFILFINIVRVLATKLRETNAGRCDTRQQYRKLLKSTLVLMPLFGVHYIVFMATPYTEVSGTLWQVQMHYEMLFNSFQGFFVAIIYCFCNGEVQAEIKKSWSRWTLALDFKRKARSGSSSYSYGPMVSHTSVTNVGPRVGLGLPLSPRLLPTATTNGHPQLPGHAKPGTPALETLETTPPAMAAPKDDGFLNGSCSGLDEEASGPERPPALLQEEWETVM
#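 HEK-293-derived GP2 cells expressing PTHR1 and a GloSensor cAMP reporter, 3,000/well, plated overnight, given luciferin plus IBMX (each 0.5 mM as added) for 1 h at 37 °C, then compound for 1 h at 37 °C. Luminescence was read after 15 min at room temperature.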
# GLP1R cytotox = qHTS of GLP-1 Receptor Inverse Agonists: Cytotox Screen. 410,000 compounds, 0.13% hits. AID 624418, 2012. HEK293 cAMP-luciferase reporter cells, luminescence, 24 h. Potency, µM (doses to about 38.3 µM), for inactives: at the top dose activity change, negative = inhibition, hits mostly inhibitors;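 also: loss of luciferase light is scored as toxicity; % is scaled to controls: 0 for no effect and ±100 for the full control effect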
#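 Quantitative HTS format, 1536 wells, 200 cells/uL seeded. Compounds: 23 nL, 24 h, 37 °C. Detection: luciferase reagent, luminescence at 12 min RT; decreased signal taken as cytotoxic.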
# An asterisk follows results filed as active; i = inactive; ? = inconclusive; . = no result given; [ ] = remark or other dose. Calls follow the shape of the dose curve; as a rule, active = well fitted curve in the direction sought with a large enough effect; inconclusive = small, poorly fitted or top-dose-only effect, or another doubt; inactive = no such curve, though single readings can be large; an effect the other way counts as inactive or inconclusive. Potency is read from the fitted curve at half-maximal effect.
SMILES,GLP-1R inv ag,GLP-1R agonist,PTHR1 agonist,GLP1R cytotox
CN(Cc1cnn(-c2ccccc2)c1)C(=O)c1cccc(S(=O)(=O)N(C)c2ccccc2)c1,10µM*,10.5%,-51.3%,-7.9%
Cc1ccc(C(=O)Nc2ccc(N3CCN(C)CC3)cc2)c(Cl)c1,2.9%,17.3%,i,-6.5%
Cc1ccc(C)c(N2CCN(C(=O)c3ccc(CS(=O)Cc4ccc(Cl)cc4)o3)CC2)c1 (configuration not stated),10µM*,-3.8%,-92.1%,-22.5%
OCCN(CCO)c1ccc(C(c2ccccc2Cl)c2ccc(N(CCO)CCO)cc2Cl)c(Cl)c1,5.01µM*,-4.5%,-9.6%,?
O=C(NC1CCCC1)C(c1ccc(F)cc1)N(Cc1ccccc1Cl)C(=O)CCl (configuration not stated),0.0%,1.2%,i,-14.3%
O=C(O)[C@H](Cc1ccccc1)NC(=O)C(c1ccccc1)(c1ccccc1)c1ccccc1,10µM*,-4.2%,-7.1%,0.4%
Cc1ccc(Cn2c(CO)cnc2SCC(=O)Nc2ccc(C)c(Cl)c2)cc1,12.6µM*,.,-46.5%,-6.0%
COc1ccc(OC)c(NC(=O)CN(Cc2ccc(F)cc2)C2CCCCC2)c1,3.55µM*,8.4%,-24.1%,-11.1%
O=C(Nc1c(-c2ccccc2)nc2ccccn12)c1cccc(F)c1,10µM*,2.8%,3.4%,-7.3%
O=C(NCC(c1ccco1)N1CCCC1)c1cc2cc(Cl)ccc2o1 (configuration not stated),10µM*,14.2%,-12.5%,11.2%
CCN(CC)S(=O)(=O)c1ccc(Cl)c(NC(=O)c2cc(Cl)cc(Cl)c2)c1,0.8%,2.5%,i,4.4%
Fc1cccc(Oc2nc3ccccc3n3cccc23)c1,-15.2%,7.2%,i,12.1%
O=C(Oc1cc(=O)oc2c1c(=O)n1c3c(cccc23)CC1)c1ccc(F)cc1,2.4%,-0.1%,-22.5%,20.2%
CCN(CC)CCNC(=O)c1c(C)[nH]c(/C=C2\C(=O)Nc3ccc(F)cc32)c1C,.,-11.1%,.,.
COc1ccc(C(=O)NCC2(c3ccccc3)CCCC2)c(OC)c1,3.16µM*,?,-5.9%,3.7%
O=C(O)c1cccc(N(CCO)CCO)c1,0.1%,5.1%,-57.6%,-4.6%
CC(C)c1ccc(NC(=O)c2cc(S(=O)(=O)NCCC3=CCCCC3)ccc2F)cc1,?,.,-21.6%,-5.9%
O=c1c(-c2ccccc2)nc2ccccc2n1C(c1ccccc1)c1nc2ccccc2[nH]1 (configuration not stated),1.58µM*,.,-44.1%,-22.1%
CN(C)CCCN(C(=O)c1ccc(S(=O)(=O)N2CCCCCC2)cc1)c1nc2cc3c(cc2s1)OCO3,10µM*,4.7%,i,-25.5%
CCc1ccc2c(CN(C)Cc3ccccc3OC)cc(=O)oc2c1,?,?,-19.3%,37.6%
Cc1ccc(C)c(N2CCN(C(=O)CCc3nnc4n(C)c(=O)c5ccccc5n34)CC2)c1,1.0%,.,13.9%,-9.0%
Cc1ccc(Nc2nc(C(=O)N3CCC(C(=O)NCc4ccccc4)CC3)cs2)cc1,?,14.1%,-31.7%,3.4%
O=C(CCCOc1ccccc1)N1CCN(c2ccccn2)CC1,10µM*,-5.8%,-34.5%[57.5 µM],-10.6%
CSc1nc2ccc(NC(=O)c3ccc(Cl)s3)cc2s1,17.1%,1.7%,-77.9%,3.6%
Fc1ccc(Cc2cn3cc(-c4ccccc4)nc3s2)cc1,5.62µM*,-4.7%,-38.7%,-6.9%
SMILES,GLP-1R inv ag,GLP-1R agonist,PTHR1 agonist,GLP1R cytotox
CC(=O)OCC(=O)[C@@]1(O)[C@H](C)C[C@H]2C3C[C@H](F)C4=CC(=O)C=CC4(C)C3[C@@H](O)CC21C (some centres not stated),.,-4.2%,.,.
CCCCCCCCCCCCCCCC[n+]1cccc2ccccc21,?,-17.8%,-7.1%,?
C=CCNC(=O)N1CCc2[nH]c3ccc(F)cc3c2C1,-1.6%,5.6%,i,1.9%
O=C(c1ccc(OC2CCN(Cc3ccccc3C(F)(F)F)CC2)cc1)N1CCCCC1,5.01µM*,-4.3%,-34.2%,?
Cc1ccccc1OCCN1CCC(Cc2ccccc2)CC1,8.91µM*,3.9%,i,-18.7%
COc1ccc(C(CNC(=O)c2ccc(S(=O)(=O)N(C)C)cc2)N(C)C)cc1 (configuration not stated),1.8%,11.7%,-11.7%,-0.9%
Cc1cccc2nc(-c3ccco3)c(Nc3ccc4c(c3)OCO4)n12,8.91µM*,10.8%,-20.9%,-24.4%
CCCCCn1c(=O)[nH]c2cc(C(=O)NCCN3C(C)CCCC3C)ccc2c1=O (configuration not stated),1.78µM*,6.1%,-4.9%,-3.8%
CCc1ccc(OCCNC(=O)c2ccccc2SCc2ccc(F)cc2)cc1,8.91µM*,-2.5%,-39.0%,-3.7%
O=C(Nc1ccc(S(=O)(=O)N2CCCC2)cc1)Nc1ccc(F)cc1F,?,7.6%,-27.7%,-15.6%
O=C(NC1CCCCC1)C(c1cccnc1)N(C(=O)c1csnn1)c1ccc(F)cc1 (configuration not stated),5.8%,2.4%,-19.6%,12.6%
O=C(CSc1nnnn1C1CCCCC1)Nc1cccc(NC(=O)c2ccco2)c1,7.08µM*,-0.5%,i,-11.1%
CCOc1cc(/C=C2\CN(CC)C/C(=C\c3ccc(O)c(OCC)c3)C2=O)ccc1O,10µM*,-4.9%,-20.6%,-0.7%
CC(=O)Nc1cc2c(cc1NC(=O)Cn1nc(-c3ccc4c(c3)OCCO4)ccc1=O)OCCO2,31.6%,1.6%,i,17.7%
Cc1nc(C(=O)N2CCc3c([nH]c4ccccc34)C2c2cc(F)ccc2F)cs1 (configuration not stated),11.2µM*,?,i,3.9%
CCNC(=S)N/N=C(\C)c1cc2ccccc2o1,4.47µM*,21.4%,i,?
CCCc1[nH]c2ccc(C#N)cc2c1CCC,10µM*,-1.6%,-9.8%,?
COc1cccc(NC(=O)CN(C)C(=O)c2ccccc2OCc2c(C)noc2C)c1,0.9%,8.5%,-66.8%,-8.9%
Cc1ccc(NC(=O)C2(C)CCN2C(=O)c2ccccc2CCc2ccccc2)cc1C (configuration not stated),2.82µM*,2.1%,i,-5.2%
O=C1C=C(N2CCCCC2)c2ccccc2C1=O,?,-19.6%,-23.4%,10µM*
Cc1ccc(NC(=O)c2sc3nc(C)nc(N4CCN(c5ccccn5)CC4)c3c2C)c(C)c1,11.2µM*,-0.8%,-14.4%,-25.3%
COc1ccccc1C(=O)NNC(=O)c1nn(Cc2ccccc2)c(=O)c2ccccc12,?,10.3%,i,10µM*
O=C(C1COc2ccccc2O1)N1CCN(Cc2ccc(Br)cc2F)CC1 (configuration not stated),11.2µM*,6.7%,-92.1%,6.6%
OC(c1ccccc1)(c1ccc(F)cc1)C(c1ccccc1)N1CCOCC1 (configuration not stated),7.94µM*,-11.9%,-16.4%[57.5 µM],-32.2%
O=C(CSCc1ccc(F)cc1)N1CCc2c([nH]c3ccccc23)C1c1ccc(Cl)cc1 (configuration not stated),?,.,i,-8.6%
CN1CCN(S(=O)(=O)c2ccc(N3CCN(S(=O)(=O)/C=C/c4ccccc4)CC3)nc2)CC1,7.94µM*,-3.2%,i,-14.0%
